Our source for the AC50 and outcome values is PubChem BioAssay AID2284351 (EPA ToxCast).

Molecules are shown by their SMILES. Active and inactive are the calls of the source. How the source made its calls: active means hit-call score of the fitted dose curve at least 0.9, where 1 is the maximum; inactive means score below 0.9.

In this test the target is Peroxisome proliferator-activated receptor gamma (Homo sapiens) (UniProt P37231). The experiment in a line: ATG_hPPARg_EcoTox2: Attagene TRANS-FACTORIAL EcoTox-2 HepG2 Assay for human Peroxisome Proliferator-activated Receptor gamma (PPARg). The protocol: ATG_EcoTox2 is a cell-based, multiplexed assay created by modifying the existing Attagene TRANS-FACTORIAL system to include a panel of nuclear receptors from some or all the following species: human (Homo sapiens), african clawed frog (Xenopus laevis), rainbow trout (Oncorhynchus mykiss), japanese medaka (Oryzias latipes), and zebrafish (Danio rerio). The ECOTOX2-FACTORIAL format uses HepG2, a human liver cell line, with measurements taken at 24 hours after chemical dosing in a 24-well plate. ATG_hPPARg_EcoTox2 is one of 29 assay components calculated in the ATG_EcoTox2 assay. It is designed to make measurements of mRNA induction, a form of inducible reporter, as detected with fluorescence intensity signals by Reverse transcription polymerase chain reaction (RT-PCR) and Capillary electrophoresis technology.The assay endpoint ATG_hPPARg_EcoTox2 was analyzed in the positive analysis fitting direction relative to DMSO as the negative control and baseline of activity. Using a type of inducible reporter, measures of mRNA for gain-of-signal activity can be used to understand the reporter gene at the transcription factor-level as they relate to the gene PPARg. Furthermore, this assay endpoint can be referred to as a primary readout, because this assay has produced multiple assay endpoints where this one serves a reporter gene function. To generalize the intended target to other relatable targets, this assay endpoint is annotated to the nuclear receptor intended target family, where the subfamily is non-steroidal.
Peroxisome proliferator-activated receptor gamma (Homo sapiens), sequence (P37231 whole entry, looked up): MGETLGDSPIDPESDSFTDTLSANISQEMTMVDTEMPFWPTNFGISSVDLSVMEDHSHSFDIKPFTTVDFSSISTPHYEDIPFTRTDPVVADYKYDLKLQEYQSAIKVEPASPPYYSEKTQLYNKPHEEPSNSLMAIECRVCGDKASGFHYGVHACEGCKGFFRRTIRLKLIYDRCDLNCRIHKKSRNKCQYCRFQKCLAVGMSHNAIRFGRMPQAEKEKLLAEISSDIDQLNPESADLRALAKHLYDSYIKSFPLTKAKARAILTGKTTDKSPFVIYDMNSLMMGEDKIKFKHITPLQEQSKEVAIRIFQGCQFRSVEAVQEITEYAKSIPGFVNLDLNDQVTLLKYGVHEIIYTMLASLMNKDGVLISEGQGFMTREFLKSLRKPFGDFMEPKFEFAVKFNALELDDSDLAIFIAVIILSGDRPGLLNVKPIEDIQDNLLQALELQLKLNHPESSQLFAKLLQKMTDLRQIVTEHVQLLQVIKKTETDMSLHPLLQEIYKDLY
Human liver HepG2 cells are transiently transfected with multiple reporter transcription units (MRTUs) in 6-well plates using FuGene 6 reagent (Roche; 3 ml FuGene/1 mg DNA). The MRTU constructs are regulated by a cis-regulating element (promoter). Each RTU expresses a GAL4-UAS that regulates the transcription of a nearby target reporter gene sequence. A major difference between the CIS and TRANS system is that in CIS activities of endogenous TFs are measured, whereas the TRANS assay evaluates changes in activities of exogenous, chimeric NR-Gal4 proteins. […] At the end of 24 hour incubation, total RNA was isolated using TriZol reagent (Invitrogen). The isolated RNA is then reverse-transcribed using oligo(dT) primer and Mo-MLV reverse transcriptase (Invitrogen) with DNAse I (Ambion) treatment for 30 min. The one-tenth of the produced cDNA was amplified by PCR using Taq DNA polymerase (Invitrogen) and two reporter sequence-specific primers. The PCR products were fluorescently labeled by primer extension with 6-arboxyfluorescein (6-FAM) 5'-labeled reporter sequence-specific primer (2 min at 95 C, 20 s at 68 C and 10 min at 72 C) and these products were digested with 5U of HpaI (New England Biolabs) for 2h at 37 C. The fragments were purified using Qiaquick PCR columns (Qiagen), analyzed on an ABI 3130xL genetic analyzer (Applied Biosystems) with peak positions identified by using a set of X-rhodamine (ROX)-labeled MapMarker1000 molecular weight standards (BioVentures). The raw capillary electrophoresis data was processed using Attagraph software (Attagene).
The AC50 is the concentration at which the activity in the assay is half-maximal. As for `Cc1nc(-c2ccc(C(F)(F)F)cc2)sc1C(=O)NCc1ccc(OC(C)(C)C(=O)O)cc1`, the concentration at half-maximal activity (AC50) was 1.29 µM (active).
Take `C=C(c1ccc(C(=O)O)cc1)c1cc2c(cc1C)C(C)(C)CCC2(C)C`: the AC50 is 1.1 µM (active).
For the molecule `C[C@@H]1C[C@H]2[C@@H]3CCC4=CC(=O)C=C[C@]4(C)[C@@]3(F)[C@@H](O)C[C@]2(C)[C@@]1(O)C(=O)COP(=O)(O)O`, the result was inactive.
Consider `CC(C)(Oc1ccc(C2CC2(Cl)Cl)cc1)C(=O)O` (configuration not stated), for which the concentration at half-maximal activity (AC50) is 37.3 µM (active).
For the molecule `C[C@]12C=CC(=O)C=C1CC[C@@H]1[C@@H]2C(=O)C[C@@]2(C)[C@H]1CC[C@]2(O)C(=O)CO`, the molecule was called inactive.
As for `CC(C)(Oc1ccc(Cl)cc1)C(=O)O`, the half-maximal activity concentration (AC50) was 80.6 µM (active).
Same read-out and setting: with `CC(C)(Oc1ccc(CCNC(=O)c2ccc(Cl)cc2)cc1)C(=O)O` the figure was 14 µM (active).
